KB-V1 MDR tox: KB-V1 MDR subline cytotoxicity; KB-V1 MDR cells viability, CellTiter-Glo, 72 h; Potency, µM (series often up to 46.1 µM), actives largely listed as cytotoxic; 400,000 tested, 3.4% active; also: nearly all actives have a fitted effect of over 60% in size
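Potencies derive from concentration-effect curves fitted to normalized luminescence (CellTiter-Glo) of KB-V1 cells treated for 72 h at 37 degrees C in phenol-red-free DMEM containing 10% FBS.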
TDP1 cell CPT: growth inhibition of DT40 Tdp1-/-;hTDP1 cells with camptothecin (screen for TDP1 inhibitors). chicken DT40 Tdp1-/-;hTDP1 cells + 20 nM CPT, ATP luminescence, 48 h. Potency, µM (doses to about 46.2 µM), for the others: at the top dose activity change, negative = growth inhibition, most hits filed as inhibitors. 420,000 tested, 12% active; also: nearly all actives have a fitted effect of over 55% in size
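Chicken DT40 Tdp1-/- cells complemented with human TDP1, 400 cells/well, exposed to compounds plus 20 nM camptothecin for at least 48 h at 37 C; viability read as ATP content by CellTiter-Glo luminescence.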
HT1080NT lethal: kills 2HG-producing HT-1080-NT fibrosarcoma cells. HT-1080-NT fibrosarcoma viability, CellTiter-Glo ATP luminescence, 48 h. Potency, µM (doses to about 46.1 µM), inactives show top-dose activity, negative = less viability, actives largely listed as cytotoxic. 360,000 tested, 1.6% active. AID 686970;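 also: NT is the 2HG producing partner of a matched IDH1 knockdown line; 0% = DMSO-treated cells and -100% = media-only wells without cells; nearly all actives have a fitted effect of over 55% in size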
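HT-1080-NT fibrosarcoma cells (2HG-overproducing), 750 cells/well in RPMI with 5% FBS, dosed after 2 h and incubated 48 h at 37C. CellTiter-Glo luminescence normalized to DMSO and no-cell wells; concentration-response curves fitted and classed.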
HT1080 IDH1KD tx: kills HT-1080 cells with IDH1 knockdown | HT-1080 IDH1 knockdown viability, ATP luminescence, 48 h | Potency, µM (doses to about 46.1 µM), for the others: at the top dose activity, negative = toxicity, most hits filed as cytotoxic | 360,000 tested, 2% active;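 also: 0% = DMSO wells and -100% = cell-free medium wells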
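Using the IDH1-knockdown HT-1080 line run in the same batch and compound series as the NT line, viability after 48 h at 37 °C was determined by CellTiter-Glo luminescence and expressed as % activity.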
KB-3-1 cytotox: kills parental KB-3-1 adenocarcinoma cells; KB-3-1 viability, CellTiter-Glo ATP luminescence, 72 h; Potency, µM (highest dose often 46.1 µM), most hits filed as cytotoxic; 400,000 tested, 1.4% active; AID 1347075; also: nearly all actives have a fitted effect of over 60% in size
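Cytotoxicity in the drug-sensitive parental line KB-3-1 was scored as loss of CellTiter-Glo luminescence following 72 h incubation with compound. Values come from curve fitting of normalized concentration-response data.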
DT40 TDP1 no CPT: qHTS for Inhibitors of human tyrosyl-DNA phosphodiesterase 1 (TDP1): qHTS in cells in absence of CPT. DT40 Tdp1-/- hTDP1 cells, no CPT, ATP luminescence, 48 h. Potency, µM (doses to about 46.2 µM), inactives show at the highest dose activity change, negative = growth inhibition, actives largely listed as inhibitors. 420,000 tested, 15% active. AID 686978, 2013; also: nearly all actives have a fitted effect of over 55% in size
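Camptothecin absent (DMSO only). Human TDP1-complemented DT40 knockout cells, 400 cells/well, 37 °C for minimum 48 hr; ATP measured via CellTiter-Glo, 30 min dark incubation, luminescence.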
* = called active by the depositor; i = inactive; ? = inconclusive; · = no result given. Compounds with a hit are over-represented: about 19% of the library has one in this group of screens. Calls follow the shape of the dose curve; as a rule, active = well fitted curve in the direction sought with a large enough effect; inconclusive = small, poorly fitted or top-dose-only effect, or another doubt; inactive = no such curve, though single readings can be large; an effect the other way counts as inactive or inconclusive. Unless noted, % is scaled to controls: 0 for no effect and ±100 for the full control effect; potency is read from the fitted curve at half-maximal effect.

SMILES	KB-V1 MDR tox	TDP1 cell CPT	HT1080NT lethal	HT1080 IDH1KD tx	KB-3-1 cytotox	DT40 TDP1 no CPT
Cc1ccc(N(Cc2ccccc2)C(=O)c2cc(S(=O)(=O)N3CCOCC3)ccc2N2CCCC2)cc1	i	20.6µM*	-2.4%	-8.8%	i	20.6µM*
Cc1cc(C)c(NC(=O)COC(=O)c2cc([N+](=O)[O-])ccc2N2CCOCC2)c(C)c1	?	-12.0%	-4.8%	-5.2%	i	-5.1%
CC1(C)CC(=O)c2cc(-c3nc(-c4ccccc4)cs3)c(=O)[nH]c2C1	i	9.2µM*	·	·	i	13µM*
Cc1ccccc1OCC(=O)Nc1nnc(S(=O)(=O)N2CCCCCC2)s1	i	-18.9%	·	·	i	-17.5%
O=C1Nc2cnc(Cl)nc2Nc2ccccc21	?	-21.1%	3.0%	2.1%	i	5.9%
Cc1nc2ccccc2nc1OCc1cccc(Cl)c1	i	?	-15.8%	-20.3%	i	14.6µM*
CSc1cccc(NS(=O)(=O)c2cn(C)c(C)n2)c1	i	-17.4%	·	·	i	?
Cc1ccc(CCN=c2c([N+](=O)[O-])nn(-c3ccccc3)n2O)cc1	i	?	8.3%	5.1%	i	?
CCC(O)(Cc1ccccn1)Cc1ccccn1	?	14.9%	1.8%	3.9%	i	12.0%
Cc1ccc(OCCNC(=O)CNC(=O)c2ccc(Cl)c([N+](=O)[O-])c2)cc1	?	?	-2.3%	-0.9%	i	?
O=[N+]([O-])c1cc(C(F)(F)F)cc([N+](=O)[O-])c1NCCCNc1ccc([N+](=O)[O-])c2cccnc12	10.3µM*	6.4%	-10.5%	1.6%	i	-2.5%
CCOc1ccc(C(=O)NCCc2csc(-c3ccc(C(F)(F)F)cc3)n2)cc1OCC	·	?	·	·	·	14.6µM*
CCc1cccc(N=c2c([N+](=O)[O-])nn(-c3ccc4c(c3)OCCO4)n2O)c1	?	1.84µM*	-16.2%	-17.3%	i	3.26µM*
Cn1cnc2cc(NCc3ccccc3Cl)ccc21	i	-18.2%	-9.1%	-6.8%	i	-16.5%
COc1ccccc1CN(Cc1ccco1)c1cnc(S(C)(=O)=O)nc1C(=O)Nc1ccccc1Cl	?	?	·	·	i	?
Cc1ccc(C)c(N/C(N)=N/c2nc(C)cc(C)n2)c1	16.4µM*	20.6µM*	5.2%	-11.3%	i	13µM*
COC(=O)CSC1=C(C#N)C(c2cccc(OC)c2)CC(=O)N1 (stereo unspecified)	?	?	5.9%	-2.1%	?	?
COC(=O)CCCC(=O)N1CCCC(C(=O)c2ccccc2SC)C1 (stereo unspecified)	i	-2.9%	-1.2%	4.2%	i	20.6%
CCCCNc1c(-c2cccc(OC)c2)nc2nc(C)cc(C)n12	?	18.4µM*	-29.4%	-1.8%	i	16.4µM*
CN1CCN(C(=O)C2CCC(CNS(=O)(=O)c3cccc4cccnc34)CC2)CC1 (stereo unspecified)	i	6.7%	0.0%	1.8%	i	-4.3%
CC1(C(=O)N2CC3(CC(c4cccc(NC(=O)CC(c5ccccc5)c5ccccc5)c4)=NO3)C[C@@H]2C(N)=O)CC1 (stereo partly specified)	?	-28.2%	9.0%	-1.2%	i	-29.3%
COc1ccc(C(c2nnnn2-c2ccc3c(c2)OCCO3)N2CCN(C/C=C/c3ccccc3)CC2)cc1 (stereo unspecified)	i	16.4µM*	?	?	i	16.4µM*
